Rows were chosen to be rich in hits. Some 7.3% of all compounds tested hit in one or more screens of this group.
VACV Venus inh = vaccinia inhibition (Venus reporter). Vaccinia virus Venus reporter expression, fluorescence. Potency, µM (doses to about 36.5 µM), for inactives: top-dose activity change, negative = inhibition, hits mostly inhibitors. 0.46% of 330,000 active. AID 720580; calls by dose curve; tested in A549 cells; note: potency is the fitted concentration of half-maximal effect; nearly all actives have a fitted effect of over 30% in size
FMDV antiviral = foot and mouth disease virus antiviral activity | AID 1159524 | 1.2% of 410,000 active | Potency, µM (doses to about 57.9 µM), without a hit: at the highest dose activity change, negative = inhibition, actives largely listed as inhibitors | FMDV antiviral cell-based qHTS; calls by dose curve; tested in HEK293T cells; note: read-out not given here; potency is the fitted concentration of half-maximal effect; nearly all actives have a fitted effect of over 45% in size
HCMV antiviral = human cytomegalovirus inhibition | HFF cells, HCMV-luciferase reporter, 72 h; hits give low values | 4.5% of 410,000 active | activity change, negative = inhibition, % at 57.5 µM; in the data active = activity change below about -60%; inconclusive = no clear call, values can overlap the other calls; inactive = above about -39%
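Two-dose cell screen: HFF monolayers treated with compounds and infected with luciferase-expressing HCMV at 1 PFU/cell, 72 h at 37C, then lysed for luciferase measurement.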
Vaccinia mCherry = inhibitors of vaccinia virus infection (mCherry reporter signal). Vaccinia virus mCherry reporter infection, fluorescence. Potency, µM (series often up to 36.5 µM), for the others: at the top dose activity change, negative = inhibition, actives largely listed as inhibitors. 0.63% of 310,000 active. AID 720579; calls by dose curve; tested in A549 cells; note: potency is the fitted concentration of half-maximal effect; nearly all actives have a fitted effect of over 35% in size
HCV inh = inhibitors of hepatitis C virus infection; Huh7.5.1 HCVcc-Cre infection, luciferase reporter, 44 h; Potency, µM (series often up to 41.8 µM), for inactives: at the highest dose activity change, negative = inhibition, hits mostly inhibitors; 3.4% of 340,000 active; AID 651820; active = well fitted inhibition curve with a large enough effect; inconclusive = small, poorly fitted or top-dose-only effect, or another doubt; inactive = no such curve, though single readings can be large or run the other way; note: potency is the fitted concentration of half-maximal effect
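Antiviral activity was scored by luciferase reporter output from cells infected with HCVcc-Cre (~0.5 moi) in presence of compound, 44 h infection period, cells seeded 1,000/well 4 h prior.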
* marks the source's active call; other numbers are inactive results; ! = not active in a repeat. % is set by controls: 0 for no effect and ±100 for the full control effect.

What do the screens show for `Cn1cnnc1Sc1nc([N+](=O)[O-])nn1C`?
FMDV antiviral: 4.2%; HCMV antiviral: -6.4; HCV inh: 2.2%

How did NC(=O)[C@H]1CC2(CC(c3cccc(NC(=O)COc4ccc(Cl)cc4)c3)=NO2)CN1C(=O)c1ccc(Cl)cc1 (stereo partly specified) do in these assays?
VACV Venus inh: 11.2µM*; FMDV antiviral: -28.4%; HCMV antiviral: inconclusive; Vaccinia mCherry: 11.2µM*; HCV inh: -29.9%

How did COc1ccc(-c2nc(CSCC(=O)NCCc3ccc(OC)c(OC)c3)c(C)o2)cc1 do in these assays?
VACV Venus inh: -18.1%; FMDV antiviral: inconclusive; HCMV antiviral: -28.0; Vaccinia mCherry: inactive

What do the screens show for `CCCN1CNc2c(c(=O)[nH]c(=S)n2CCc2c(Cl)cccc2Cl)C1`?
VACV Venus inh: -10.8%; Vaccinia mCherry: inactive

What do the screens show for `Cc1cccc(OCCCSc2nc3ccccc3[nH]2)c1`?
VACV Venus inh: -27.8%; FMDV antiviral: 0.0%; HCMV antiviral: -32.5; Vaccinia mCherry: -26.2%; HCV inh: -6.9%

How did CCCCN(CCCC)C(=O)/C=C/c1cccc([N+](=O)[O-])c1 do in these assays?
VACV Venus inh: -20.6%; FMDV antiviral: inconclusive; HCMV antiviral: -37.2; HCV inh: inconclusive

How did COc1cc(OC)cc(-c2oc3cccnc3c2C#CCCO)c1 do in these assays?
VACV Venus inh: inconclusive; FMDV antiviral: -12.3%; HCMV antiviral: 15.7; Vaccinia mCherry: inconclusive; HCV inh: 7.08µM*

What do the screens show for `Cc1ccc(NS(=O)(=O)c2cccc(C(=O)NC3CCN(Cc4ccccc4)CC3)c2)cc1`?
VACV Venus inh: inconclusive; FMDV antiviral: -28.3%; HCMV antiviral: inconclusive; Vaccinia mCherry: inconclusive; HCV inh: 12.6µM*

How did CC(C)N(C(=O)[C@H]1C[C@H](CC(=O)NCC23CC4CC(CC(C4)C2)C3)C(=O)N2CCc3c([nH]c4cc(-c5ccco5)ccc34)[C@]12C)C(C)C do in these assays?
VACV Venus inh: inconclusive; FMDV antiviral: -26.0%; HCMV antiviral: -21.2; Vaccinia mCherry: 28.2µM*; HCV inh: 4.5%

Results for COc1ccc(CCNC(=O)c2ccc3c(c2)N(Cc2ccccc2C)C(=O)c2ccccc2S3)cc1OC ?
VACV Venus inh: -14.6%; FMDV antiviral: -22.4%; HCMV antiviral: -78.7*; Vaccinia mCherry: -18.1%

How did C=Cc1ccc(Cn2c(C)c(CNCCc3cc(OC)ccc3OC)c(C(=O)O)c2C)cc1 do in these assays?
VACV Venus inh: -10.5%; FMDV antiviral: -9.1%; HCMV antiviral: 0.1; Vaccinia mCherry: -18.6%

How did O=C(c1cn[nH]c1)N1CCc2c([nH]c3ccccc23)C1c1c(F)cccc1Cl (stereo unspecified) do in these assays?
VACV Venus inh: -15.0%; FMDV antiviral: -7.1%; HCMV antiviral: 26.3; Vaccinia mCherry: 10µM*; HCV inh: 3.7%

How did Cc1ccc(-c2nnc(SCCC(=O)Nc3ccccc3)n2C)cc1 do in these assays?
VACV Venus inh: -19.1%; Vaccinia mCherry: -10.4%

What do the screens show for `O=c1[nH]c2ccccc2n1C1CCN(CCCC(c2ccc(F)cc2)c2ccc(F)cc2)CC1`?
VACV Venus inh: inconclusive; FMDV antiviral: inconclusive; HCMV antiviral: inconclusive; Vaccinia mCherry: -13.9%; HCV inh: 2µM*!

Results for C#CCOc1nc2c(c(=O)n(C)c(=O)n2C)n1Cc1ccccc1 ?
FMDV antiviral: inconclusive; HCMV antiviral: -38.9; HCV inh: 12.6µM*

Results for Cc1ccc(CNC(=O)c2ccc(CS(=O)(=O)c3ccccc3)o2)cc1 ?
FMDV antiviral: inconclusive; HCMV antiviral: -60.5*; HCV inh: -27.9%

Results for Cc1ccc(-n2c(O)c(/C=N/N3CCCCC3c3cccnc3)c(=O)[nH]c2=S)cc1 (stereo unspecified) ?
FMDV antiviral: 12.1%; HCMV antiviral: -3.6; HCV inh: -0.4%

How did Cc1ccc2cc(CN(CC3CCCO3)C(=S)NCc3ccco3)c(=O)[nH]c2c1C (stereo unspecified) do in these assays?
VACV Venus inh: -10.8%; FMDV antiviral: 31.7%; HCMV antiviral: -63.3*; Vaccinia mCherry: -18.9%; HCV inh: inconclusive

Results for Cc1oc(-c2ccc(Cl)cc2)nc1CS(=O)CC(=O)NCCCN(C)C1CCCCC1 (stereo unspecified) ?
FMDV antiviral: inconclusive; HCMV antiviral: -70.2*; HCV inh: 10µM*

Results for CN(C)c1ccc(/C=C/c2ccnc3ccccc23)cc1O ?
VACV Venus inh: 13.6%; Vaccinia mCherry: -16.5%

How did Cc1ccc(Cl)cc1NS(=O)(=O)c1ccc2oc(=O)c3ncn(C)c3c2c1 do in these assays?
VACV Venus inh: -9.5%; FMDV antiviral: -15.3%; HCMV antiviral: 28.7; Vaccinia mCherry: inactive

From PubChem
